Experimental data: ChEMBL document CHEMBL3988442, “University of Dundee, Small-Polar-MMV Screening Library” (2021)
Among all 48,000 compounds or so, about 13,000 (27%) showed an effect of 50% or more. This is one part of the list.

system: Wolbachia pipientis; assay: Anti-Wolbachia Cell-Based Screen; type: functional; set-up: scale not given: in the data most compounds retested in dose-response had high values; conditions: 5 µM

First: CCN(C)C[C@@H]1CN(S(=O)(=O)c2ccc(C#N)cc2)C[C@@H]1CO
Second: CCS(=O)(=O)N1C[C@@H](C(=O)NC(C)C)[C@@]2(Cc3ccccc3C(=O)N2)C1
The “Percent Effect” value of the first is lower: -9.397% for the first, 141.4% for the second.

Compared with c1ccc2[nH]c(C3CCN(Cc4nnc(C5CC5)o4)CC3)nc2c1, F[C@@H]1CN(CC2CC2)C[C@@H]1OCc1nc2ccccc2o1 is lower in “Percent Effect” value: -0.6702% for the first, -15.91% for the second.

Going from O=C1CC2(CCN(CC3CC3)CC2)CN1Cc1cc(F)cc(F)c1 to O=C1CC2(CCN(CC3CCOC3)CC2)CN1Cc1cc(F)cc(F)c1 (stereo not given), the “Percent Effect” value falls from 122.7% to 4.353%.

Going from CN(Cc1ccn[nH]1)Cc1c[nH]nc1-c1ccc(F)cc1 to O=C(NCCn1ccnc1-c1cc2n(n1)CCNC2)c1ccc(F)cc1, the “Percent Effect” value rises from 4.933% to 10.43%.

First: CCN(CCc1nc2cc(C)ccc2[nH]1)C(=O)[C@@H](N)CCSC
Second: CCN(CC)C(=O)CCNC(=O)Cc1nc(-c2ccco2)oc1C
The “Percent Effect” value of the first is lower: 1.745% for the first, 11.44% for the second.

Compared with O=C(NCc1cc2n(n1)CCCNC2)c1cn2cc(Cl)ccc2n1, O=C(NCc1cc2n(n1)CCCNC2)C1(c2ccc(Cl)cc2)CCC1 is higher in “Percent Effect” value: -5.425% for the first, 14.56% for the second.

Compared with O=C(NCc1csc2ccc(Cl)cc12)c1cc2n(n1)CCNC2, O=C(NCc1sc2ccccc2c1Cl)c1cc2n(n1)CCNC2 is higher in “Percent Effect” value: 87.95% for the first, 92.76% for the second.

First: CC(C)N1CCCn2nc(C(=O)NCCc3ccccn3)cc2C1
Second: O=C(NCc1ccccn1)c1cc2n(n1)CCNC2
The “Percent Effect” value of the first is lower: -11.55% for the first, 99.68% for the second.

Compared with Cc1ncsc1CCC(=O)NCc1cc2n(n1)CCNC2, O=C(NCCn1ccnc1-c1cc2n(n1)CCNC2)c1ccncc1 is lower in “Percent Effect” value: -3.955% for the first, -6.247% for the second.

Compared with CN(CC(=O)N1CCCC1)C(=O)c1cccn1CCc1ccccc1, C[C@@H]1CN(CCOCc2ccccc2)CC[C@@]1(O)C1CCC1 is higher in “Percent Effect” value: -6.272% for the first, -4.959% for the second.

First: O=C(c1ccno1)N1CCN2C(=O)N(Cc3ccc(F)cc3)C[C@H]2C1
Second: O=C(NCCCn1cccn1)C1CCC(=O)N(Cc2ccccc2F)C1 (stereo not given)
The “Percent Effect” value of the first is higher: -2.469% for the first, -2.925% for the second.

Going from Cc1nc(CN2CCc3nc(NC(C)C)nc(C)c3C2)cs1 to Cc1nc(CN2CCCC(N(C)Cc3nc(CC(C)C)no3)C2)no1 (stereo not given), the “Percent Effect” value falls from 12.48% to -5.621%.

Compared with CCN(C)C(=O)c1cnc(-c2noc3cc(N4CCCCC4)ccc23)s1, CCc1nc(CN2CCCN(c3ncnc4sccc34)CC2)no1 is lower in “Percent Effect” value: -13.96% for the first, -94.29% for the second.

Compared with Cc1ccc(CNC2(Cc3cc(CO)on3)COC2)o1, CNc1nc(CNC(=O)Nc2cccc(F)c2C)cs1 is higher in “Percent Effect” value: -19.01% for the first, -1.885% for the second.

First: CCC[C@@H](NC(N)=O)C(=O)N1Cc2ccccc2-c2ccccc2C1
Second: CC(C)NC(=O)[C@@H]1CN(C(=O)C2CC2)C[C@]12Cc1ccccc1C(=O)N2
The “Percent Effect” value of the first is lower: -11.77% for the first, 129.2% for the second.

Going from CC(C)NC(=O)C1CN(C(=O)c2cccs2)CC12CCOCC2 (stereo not given) to CC(C)NC(=O)C1CN(C(=O)c2ccco2)CC12CCOCC2 (stereo not given), the “Percent Effect” value rises from -10.16% to 3.507%.

Going from CC(C)C[C@@H]1N[C@H](C(=O)NC(C)C)Cc2c[nH]c3cccc1c23 to CC(C)CCNC(=O)c1ccc(-c2ccco2)[nH]c1=O, the “Percent Effect” value rises from -15.72% to 11.73%.

Compared with O=C(CS(=O)(=O)Cc1ccc(Br)cc1F)Nc1cn[nH]c1, COc1cc(NC(=O)N(C)Cc2ccc(Br)o2)ncn1 is higher in “Percent Effect” value: -22.34% for the first, 1.624% for the second.

Going from N#Cc1ccc(N2CCCN(c3nccs3)CC2)nc1 to N#Cc1ccc(N2CCN(c3nccs3)CC2)nc1, the “Percent Effect” value rises from -14.61% to -4.592%.

First: c1csc(N2CCN(c3ncnc4sccc34)CC2)n1
Second: c1csc(N2CCCN(c3ncnc4sccc34)CC2)n1
The “Percent Effect” value of the first is lower: 140.7% for the first, 165.2% for the second.

Compared with Cc1noc(C(C)N2CCN(c3ncnc4sccc34)CC2)n1 (stereo not given), COCC1CC2(CCN(c3cccc(C)n3)CC2)CN1c1ncccn1.O=C(O)C(F)(F)F (stereo not given) is higher in “Percent Effect” value: -36.26% for the first, 95.56% for the second.

Going from Cc1cc2cc(CNC3CCN(CC4CCOC4)CC3)oc2cc1C (stereo not given) to CSc1ccc(-c2nc(CN3CCC(NC(C)=O)CC3)c(C)o2)cc1, the “Percent Effect” value rises from -8.178% to 26.44%.

First: CCOC1COC2(CCN(Cc3cccc(C)n3)CC2)C1.O=C(O)C(F)(F)F (stereo not given)
Second: CCOC1COC2(CCN(c3cccc(C)n3)CC2)C1.O=C(O)C(F)(F)F (stereo not given)
The “Percent Effect” value of the first is higher: 109.8% for the first, 89.3% for the second.

Compared with CN(C)C(=O)COC1COC2(CCN(c3ncccn3)CC2)C1 (stereo not given), CN(C)C(=O)COC1COC2(CCN(c3cnccn3)CC2)C1.O=C(O)C(F)(F)F (stereo not given) is higher in “Percent Effect” value: 5.74% for the first, 7.565% for the second.

Going from CCOC1COC2(CCN(c3ncc(C)cn3)CC2)C1 (stereo not given) to Cc1cnc(N2CCC3(CC2)CC(NS(C)(=O)=O)CO3)nc1 (stereo not given), the “Percent Effect” value falls from 100.2% to -15.37%.

First: CCOC1COC2(CCN(Cc3ccco3)CC2)C1.O=C(O)C(F)(F)F (stereo not given)
Second: CCOC1COC2(CCN(c3ccccn3)CC2)C1.O=C(O)C(F)(F)F (stereo not given)
The “Percent Effect” value of the first is lower: -20.65% for the first, 106.9% for the second.

Compared with Cc1cccc(CO[C@@H]2CO[C@@]3(CCN(S(=O)(=O)N(C)C)C3)C2)n1.O=C(O)C(F)(F)F, Cc1cccc(COC2COC3(CCN(S(C)(=O)=O)CC3)C2)n1.O=C(O)C(F)(F)F (stereo not given) is higher in “Percent Effect” value: 0.8682% for the first, 2.01% for the second.

First: CCOC1COC2(CCN(C(=O)c3cccc(C)n3)CC2)C1.O=C(O)C(F)(F)F (stereo not given)
Second: CN(C)C(=O)COC1COC2(CCN(c3cccc(F)c3)CC2)C1.O=C(O)C(F)(F)F (stereo not given)
The “Percent Effect” value of the first is higher: 94.67% for the first, -1.854% for the second.

Going from CCS(=O)(=O)N1CCC2(CC1)CC(Oc1ccccn1)CO2.O=C(O)C(F)(F)F (stereo not given) to CN(C)S(=O)(=O)N1CC[C@]2(C[C@H](Oc3ncccc3F)CO2)C1.O=C(O)C(F)(F)F, the “Percent Effect” value falls from 11.25% to -14.15%.

Going from CCS(=O)(=O)N1CCC2(CC1)CC(COC)N(c1ncccn1)C2.O=C(O)C(F)(F)F (stereo not given) to COCCN1CCC2(CC1)CC(COC)N(c1ncccn1)C2.O=C(O)C(F)(F)F.O=C(O)C(F)(F)F (stereo not given), the “Percent Effect” value falls from -2.955% to -10.3%.

Going from Cn1cc(CN2CCC[C@]3(C[C@H](Oc4ncccc4F)CO3)C2)cn1.O=C(O)C(F)(F)F.O=C(O)C(F)(F)F to Cn1cc(CN2CCC[C@]3(C[C@@H](Oc4ncccc4F)CO3)C2)cn1.O=C(O)C(F)(F)F.O=C(O)C(F)(F)F, the “Percent Effect” value falls from 108.2% to 104.4%.

Going from CS(=O)(=O)N1CCC[C@]2(C[C@@H](Oc3ncccc3F)CO2)C1.O=C(O)C(F)(F)F to O=C(O)C(F)(F)F.O=C(c1cnoc1)N1CCC[C@]2(C[C@H](Oc3ncccc3F)CO2)C1, the “Percent Effect” value rises from -13.76% to -8.736%.

First: O=C(O)C(F)(F)F.O=C(O)C(F)(F)F.c1ccc(O[C@H]2CO[C@@]3(CCN(Cc4ccc5c(c4)OCO5)C3)C2)nc1
Second: CCN1CCO[C@]2(CCC[C@H]2COCc2csc(C)n2)C1.O=C(O)C(F)(F)F.O=C(O)C(F)(F)F
The “Percent Effect” value of the first is higher: 2.667% for the first, -10.73% for the second.

First: COCC1N(S(=O)(=O)c2cn(C)cn2)[C@H]2CC[C@]1(O)CC2 (stereo not given in full)
Second: COC[C@@H]1CCC[C@]12CN(S(=O)(=O)c1cn(C)cn1)CCO2
The “Percent Effect” value of the first is higher: 116.2% for the first, 112.9% for the second.

Going from CCOC[C@@H]1CCC[C@]12CN(S(=O)(=O)c1cn(C)cn1)CCO2 to CC(C)OC[C@H]1CCC[C@]12CN(S(=O)(=O)c1cn(C)cn1)CCO2, the “Percent Effect” value falls from 118.4% to 110%.

Going from COC[C@H]1CCC[C@]12CN(S(=O)(=O)c1cccs1)CCO2 to COC[C@@H]1CCC[C@]12CN(S(=O)(=O)c1cccs1)CCO2, the “Percent Effect” value falls from -5.962% to -10.75%.

First: CO[C@@H]1CCN(S(=O)(=O)c2cn(C)cn2)[C@H]1Cc1ccccc1
Second: CO[C@@H]1CC[C@H]2[C@H]1OCCN2S(=O)(=O)c1cn(C)cn1
The “Percent Effect” value of the first is higher: -1.543% for the first, -3.329% for the second.

Compared with CC(C)OC[C@H]1CCC[C@]12CN(S(=O)(=O)c1cccs1)CCO2, CC(C)OC[C@H]1CCC[C@]12CN(S(=O)(=O)C1CC1)CCO2 is lower in “Percent Effect” value: -17.54% for the first, -22.82% for the second.

Compared with O=C(c1cnccn1)N1CCN2C[C@H](OCC3CC3)C[C@H]2C1, CSc1ncccc1C(=O)N1C[C@H]2CC[C@@H]1CN(CC(=O)N(C)C)C2 is lower in “Percent Effect” value: -2.249% for the first, -12.01% for the second.

Going from CCOc1cccc(COC(=O)c2scnc2C)n1 to COc1ccnc(NC(=O)c2cscn2)c1, the “Percent Effect” value rises from -15.18% to -4.154%.

Compared with O=C(NCCn1cccn1)C1CCC(=O)N(CC2CCCCC2)C1 (stereo not given), C[C@@H]1CN(Cc2cc(C3CCCCC3)no2)CC[C@@]1(O)C1CC1 is higher in “Percent Effect” value: 7.611% for the first, 9.24% for the second.

First: Cc1ccccc1OC1CN(Cc2c(C)nc3ccccn23)C1
Second: COCCCNC(=O)Nc1cc(-c2ccccc2C)nn1CCO
The “Percent Effect” value of the first is lower: -115.8% for the first, -5.534% for the second.

Going from COCCCNC(=O)C(C)n1nc(-c2ccco2)cc(N)c1=O (stereo not given) to COCCNC(=O)C(C)n1nc(-c2ccco2)cc(N)c1=O (stereo not given), the “Percent Effect” value falls from 133.4% to 94.6%.

First: CCC(C)NC(=O)c1ccc(-c2ccco2)[nH]c1=O (stereo not given)
Second: CC(C)OCCCNC(=O)c1ccc(-c2ccco2)[nH]c1=O
The “Percent Effect” value of the first is higher: 3.717% for the first, -5.072% for the second.

First: COc1cc(F)c(CN2CC[C@@](O)(C3CC3)[C@H](C)C2)cc1OC
Second: COc1cccc(OCCN2CC[C@@](O)(C3CCOCC3)[C@H](C)C2)c1
The “Percent Effect” value of the first is lower: 9.055% for the first, 98.26% for the second.

First: C[C@@H]1CN(C(=O)CCCN2CCOCC2)CC[C@@]1(O)C1CCC1
Second: C[C@@H]1CN(C(=O)CCCN2CCCC2)CC[C@@]1(O)C1CCOCC1
The “Percent Effect” value of the first is higher: -2.629% for the first, -4.515% for the second.

Compared with C[C@@H]1CN(CCOc2ccc(F)cc2)CC[C@@]1(O)C1CCOCC1, C[C@@H]1CN(CCCOc2ccc(F)cc2)CC[C@@]1(O)C1CCOCC1 is higher in “Percent Effect” value: 93.05% for the first, 97.34% for the second.

For C[C@@H]1CN(CCOc2ccc(Cl)cc2)CC[C@@]1(O)C1CCOCC1, the “Percent Effect” value was 95.64%.
